Results published in PubChem BioAssay (NCATS).
“And” between values parts separate entries of the source, which are not always exact repeats. Equal values may be shown once. Inconclusive results are not listed. The source made the active and inactive calls. Unless noted, the call rests on the fitted dose curve; in most records, active means well fitted curve in the direction sought with a large enough effect; inconclusive means small, poorly fitted or top-dose-only effect, or another doubt; inactive means no such curve, though single readings can be large; an effect the other way counts as inactive or inconclusive.

Key:
[1] = target: Cellular tumor antigen p53 (Homo sapiens) (UniProt P04637); test: Primary qHTS for small molecule compounds that upregulate eGFP-tagged delta133p53alpha (in N-terminal) cells. (AID 2060322); conditions: NCI-H358 eGFP-delta133p53alpha fluorescence, 24 h; activation: active compounds read high;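 further: cells pre-induced with doxycycline then dosed without doxycycline; 0% = DMSO vehicle and 100% = reference activator; nearly all actives have a fitted effect of over 75% in size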
Sequence of Cellular tumor antigen p53 (Homo sapiens) (P04637 whole entry, looked up, the tested form may be a part): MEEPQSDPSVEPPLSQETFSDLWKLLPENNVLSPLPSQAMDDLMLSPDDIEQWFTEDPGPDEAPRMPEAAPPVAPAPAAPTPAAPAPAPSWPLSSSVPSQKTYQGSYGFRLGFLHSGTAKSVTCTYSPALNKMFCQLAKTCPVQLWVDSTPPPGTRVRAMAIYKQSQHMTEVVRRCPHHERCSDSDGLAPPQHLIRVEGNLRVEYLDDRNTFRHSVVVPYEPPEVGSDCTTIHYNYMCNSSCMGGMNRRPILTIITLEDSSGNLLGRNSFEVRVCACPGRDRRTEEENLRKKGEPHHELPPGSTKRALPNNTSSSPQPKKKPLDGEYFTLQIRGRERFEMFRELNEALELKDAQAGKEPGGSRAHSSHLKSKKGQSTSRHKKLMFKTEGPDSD
How it was run: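 NCI-H358 cells pre-induced 24 h with 10 ng/ml doxycycline for eGFP-delta133p53alpha, plated dox-free and exposed 24 h at 37C to titrated compounds. Fixed, Hoechst-stained; gated GFP peak intensity by laser scanning cytometry, normalized to DMSO (0%) and 57.5 uM 5-azacytidine (100%).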

[2] = target: Cellular tumor antigen p53 (Homo sapiens) (UniProt P04637); test: Primary qHTS for small molecule compounds that upregulate eGFP-tagged delta133p53alpha (in C-terminal) cells. (AID 2060324); conditions: NCI-H358 delta133p53alpha-eGFP (C-terminal tag), GFP fluorescence imaging, 24 h; series mostly up to 57.5 µM;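 further: 0% = DMSO wells and 100% = 57.5 µM 5-azacytidine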
How it was run: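 Doxycycline (100 ng/ml, 24 h) first induced the eGFP fusion in NCI-H358 C-terminal-tag cells. Washed-out cells then received titrated compounds for 24 h at 37 °C before paraformaldehyde fixation, Hoechst staining and cytometric GFP quantification.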

[3] = target: Aldehyde dehydrogenase, mitochondrial (Homo sapiens) (UniProt P05091); test: qHTS for Inhibitors of the Aldehyde Dehydrogenase Family (ALDH2) Validation screens (AID 2061302; active means well fitted inhibition curve with a large enough effect; title and protocol of this record describe different tests;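 further: plate controls were DMSO vehicle for no effect and maximal DPI positive control response for full effect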); conditions: ALDH inhibition qHTS; series mostly up to 42.6 µM
[4] = target: Retinaldehyde dehydrogenase 3 (Homo sapiens) (UniProt P47895); test: qHTS for Inhibitors of the Aldehyde Dehydrogenase Family (ALDH1A3) Validation screen (AID 2061312); conditions: ALDH1A3 enzyme inhibition qHTS validation, fluorescence; series mostly up to 84.7 µM; further: on the % scale 0 is the no-effect control and ±100 the full control effect; nearly all actives have a fitted effect of over 45% in size

NCC1OC(O[C@H]2[C@H](O)[C@@H](OC3C(O)C(N)CC(N)C3OC3OC(CO)C(O)C(O)C3N)O[C@@H]2CO)C(N)C(O)C1O (some centres not stated)
inactive: activation [1] 6.76% | Potency [2] | Potency [3] | Potency [4]

C#CC(N)CCC(=O)O (configuration not stated)
inactive: activation [1] -41.5% | Potency [2] | Potency [3] | Potency [4]

N[C@H](C(=O)O)c1cc(O)cc(O)c1
inactive: activation [1] -2.9% | Potency [2] | Potency [3] | Potency [4]

[Li+]
inactive: activation [1] -7.03% | Potency [2] | Potency [3] | Potency [4]

CC(=O)c1ccc(S(=O)(=O)NC(=O)NC2CCCCC2)cc1
inactive: activation [1] 3.35% and -2.1% | Potency [2] | Potency [3] | Potency [4]

CCCCCN(CCCCC)C(=O)C(CCC(=O)O)NC(=O)c1ccc(Cl)c(Cl)c1 (configuration not stated)
inactive: activation [1] 13% and -3% | Potency [2] | Potency [3] | Potency [4]

CNC1(C)C2CCC(C2)C1(C)C (configuration not stated)
inactive: activation [1] -45.5% | Potency [2] | Potency [3] | Potency [4]

CC1OC1P(=O)(O)O (configuration not stated)
inactive: activation [1] 13.6% | Potency [2] | Potency [3] | Potency [4]

CC(C)NNC(=O)c1ccncc1
inactive: activation [1] 1.67% and -19% | Potency [2] | Potency [3] | Potency [4]

CC(C)[C@@H]1CC[C@@H](C)C[C@@H]1P(=O)(c1ccccc1)c1ccccc1
inactive: activation [1] -3.04% | Potency [2] | Potency [3] | Potency [4]

N=S(=O)(O)Cc1noc2ccccc12
inactive: activation [1] -35.5% | Potency [2] | Potency [3] | Potency [4]

O=C(O)CCC(=O)N1CCCC1C(=O)O (configuration not stated)
inactive: activation [1] 8.81% | Potency [2] | Potency [3] | Potency [4]

Cn1ccnc1
inactive: activation [1] -23.6% | Potency [2] | Potency [3] | Potency [4]

NCCCCN
inactive: activation [1] 16% | Potency [2] | Potency [3] | Potency [4]

CC(N)(Cc1ccc(O)cc1)C(=O)O (configuration not stated)
inactive: activation [1] -18.1% | Potency [2] | Potency [3] | Potency [4]

Nc1ccc(CCNc2ncnc3c2ncn3C2OC(CO)C(O)C2O)cc1 (configuration not stated)
inactive: activation [1] -6.89% | Potency [2] | Potency [3] | Potency [4]

CCOC(=O)[C@H](CCc1ccccc1)N[C@@H](C)C(=O)N1[C@H](C(=O)O)C[C@H]2CCCC[C@@H]21
inactive: activation [1] -16.3% | Potency [2] | Potency [3] | Potency [4]

NCCS
inactive: activation [1] -9.6% and 3.67% | Potency [2] | Potency [3] | Potency [4]

CC(=O)NNC(=O)N1Cc2ccccc2Oc2ccc(Cl)cc21
inactive: activation [1] -0.739% | Potency [2] | Potency [3] | Potency [4]

Cn1c(=O)c2c(nc(/C=C/c3cccc(Cl)c3)n2C)n(C)c1=O
inactive: activation [1] -0.199% | Potency [2] | Potency [3] | Potency [4]

CNc1ncnc2c1ncn2[C@H]1C[C@H](OP(=O)(O)O)[C@@H](COP(=O)(O)O)O1
inactive: activation [1] 3.4% | Potency [2] | Potency [3] | Potency [4]

NC(N)=N/N=C/c1c(Cl)cccc1Cl
inactive: activation [1] 35% | Potency [2] | Potency [3] | Potency [4]

OC[C@H]1O[C@@H](n2cnc3c(NC4CCCC4)ncnc32)[C@H](O)[C@@H]1O
inactive: activation [1] -30.9% | Potency [2] | Potency [3] | Potency [4]

NC(=O)C(=O)O
inactive: activation [1] -8.72% | Potency [2] | Potency [3] | Potency [4]

COCCOC(=O)C1=C(C)NC(C)=C(C(=O)OC/C=C/c2ccccc2)C1c1cccc([N+](=O)[O-])c1 (configuration not stated)
inactive: activation [1] 8.47% and -12.4% | Potency [2] | Potency [3] | Potency [4]

O=c1onc2n1-c1cc(Br)ccc1OC2
inactive: activation [1] -18.5% | Potency [2] | Potency [3] | Potency [4]

CNc1ncnc2c1ncn2[C@@H]1O[C@H](CO)[C@@H](O)[C@H]1O
inactive: activation [1] 5.48% | Potency [2] | Potency [3] | Potency [4]

N=C(N)c1ccccc1
inactive: activation [1] -12.8% | Potency [2] | Potency [3] | Potency [4]

O=C(O)[C@H]1NCCC[C@H]1C(=O)O
inactive: activation [1] -3.88% | Potency [2] | Potency [3] | Potency [4]

CN(C)CCOC(C)(c1ccccc1)c1ccccn1 (configuration not stated)
inactive: activation [1] -7.21% | Potency [2] | Potency [3] | Potency [4]

CN1[C@@H](CC(=O)c2ccccc2)CCC[C@H]1C[C@H](O)c1ccccc1
inactive: activation [1] 1.49% | Potency [2] | Potency [3] | Potency [4]

c1cnc2c(c1)ccc1cccnc12
inactive: activation [1] -78.4% | Potency [2] | Potency [3] | Potency [4]

C=CC(C)=C[C@@]1(C)SC(=O)C(C)=C1O
inactive: activation [1] 0.958% | Potency [2] | Potency [3] | Potency [4]
